Source: PubChem BioAssay
For part of these data: Results with a measured potency or affinity are listed apart. Peptide text beside a SMILES is read from it.

Test: polyglutamine-triggered caspase-3 activation inhibitors, cell-based (AID 1583)
Details: polyglutamine-induced caspase-3 activation, cell assay; stronger effect = higher value; concentration not given here

Compound | inhibition [%]
CN[C@@H]1[C@H](O)[C@H](NC)[C@H]2O[C@@]3(O)C(=O)C[C@@H](C)O[C@H]3OC2[C@H]1O (some centres undefined) | 1.15
CC[C@@H](C(=O)C(C)[C@@H](O)[C@H](C)CCc1ccc(C)c(O)c1C(=O)O)C1OC(CC)(C2CC[C@](O)(CC)[C@H](C)O2)C[C@@H]1C (some centres undefined) | 75.5
CCCCC(=O)OC1(C(=O)CO)C(C)CC2C3CCC4=CC(=O)C=CC4(C)[C@@]3(F)[C@@H](O)CC21C (some centres undefined) | 9.05
O=c1c(O)cc2c(O)oc3c(=O)c(O)cc4c3c2c1CC=4O | -1.16
CC[C@@]1(O)C[C@H](OC2CC(N(C)C)C(OC3CC(O)C(OC4CCC(=O)C(C)O4)C(C)O3)C(C)O2)c2c(cc3c(c2O)C(=O)c2c(O)cccc2C3=O)[C@H]1C(=O)OC (some centres undefined) | -23.8
Cc1cc(Nc2ccccc2C(=O)O)ccc1Cl | -21.2
CC1CC2C3CCC4=CC(=O)C=CC4(C)[C@@]3(F)C(O)CC2(C)[C@@]1(O)C(=O)CO (some centres undefined) | 7.1
NCCCCC(N)C(=O)NC(Cc1c[nH]c2ccccc12)C(=O)NC(CCCCN)C(=O)O (stereo not drawn) (H-Lys-Trp-Lys-OH; configuration not given here) | 5.19
CC(=O)N[C@@H](Cc1c[nH]c2ccccc12)C(N)=O | 11.7
CCC(=O)O[C@@H](O[P@](=O)(CCCCc1ccccc1)CC(=O)N1C[C@H](C2CCCCC2)C[C@H]1C(=O)O)C(C)C | 5.65
C[C@@H]1OC(Oc2c(-c3ccc(O)c(O)c3)oc3cc(O)cc(O)c3c2=O)[C@H](O)[C@H](O)[C@H]1O (some centres undefined) | -5.21
C=C1C(=O)OC2C1CCC1(C)CCC=C(C)C21 (centres undefined) | 56
CC(NC(=O)C(NC(=O)OCc1ccccc1)C(C)C)C(=O)NC(CC(=O)O)C(=O)OC(F)F (centres undefined) | 59.7

Test: suppressors of polyQ aggregation in yeast, 75Q-TubU reporter (AID 1593)
Details: Yeast 75Q polyglutamine aggregation reporter

Compound | score
CN[C@@H]1[C@H](O)[C@H](NC)[C@H]2O[C@@]3(O)C(=O)C[C@@H](C)O[C@H]3OC2[C@H]1O (some centres undefined) | 1.13
CC[C@@H](C(=O)C(C)[C@@H](O)[C@H](C)CCc1ccc(C)c(O)c1C(=O)O)C1OC(CC)(C2CC[C@](O)(CC)[C@H](C)O2)C[C@@H]1C (some centres undefined) | 1
CCCCC(=O)OC1(C(=O)CO)C(C)CC2C3CCC4=CC(=O)C=CC4(C)[C@@]3(F)[C@@H](O)CC21C (some centres undefined) | -0.8
O=c1c(O)cc2c(O)oc3c(=O)c(O)cc4c3c2c1CC=4O | -1.91
CC[C@@]1(O)C[C@H](OC2CC(N(C)C)C(OC3CC(O)C(OC4CCC(=O)C(C)O4)C(C)O3)C(C)O2)c2c(cc3c(c2O)C(=O)c2c(O)cccc2C3=O)[C@H]1C(=O)OC (some centres undefined) | 0.51
Cc1cc(Nc2ccccc2C(=O)O)ccc1Cl | -0.11
CC1CC2C3CCC4=CC(=O)C=CC4(C)[C@@]3(F)C(O)CC2(C)[C@@]1(O)C(=O)CO (some centres undefined) | 1.26
NCCCCC(N)C(=O)NC(Cc1c[nH]c2ccccc12)C(=O)NC(CCCCN)C(=O)O (stereo not drawn) (H-Lys-Trp-Lys-OH; configuration not given here) | 1.32
CC(=O)N[C@@H](Cc1c[nH]c2ccccc12)C(N)=O | 1.31
CCC(=O)O[C@@H](O[P@](=O)(CCCCc1ccccc1)CC(=O)N1C[C@H](C2CCCCC2)C[C@H]1C(=O)O)C(C)C | 0.97
C[C@@H]1OC(Oc2c(-c3ccc(O)c(O)c3)oc3cc(O)cc(O)c3c2=O)[C@H](O)[C@H](O)[C@H]1O (some centres undefined) | 1.19
C=C1C(=O)OC2C1CCC1(C)CCC=C(C)C21 (centres undefined) | 0.7
CC(NC(=O)C(NC(=O)OCc1ccccc1)C(C)C)C(=O)NC(CC(=O)O)C(=O)OC(F)F (centres undefined) | 1.09

Test: rescue of polyQ-huntingtin neuronal dysfunction in worms, whole organism, C. elegans mechanosensory neurons, N-terminal huntingtin (AID 1599)
Details: touch response, stronger effect = higher value

Compound | rescue above control
CN[C@@H]1[C@H](O)[C@H](NC)[C@H]2O[C@@]3(O)C(=O)C[C@@H](C)O[C@H]3OC2[C@H]1O (some centres undefined) | -5.98
CC[C@@H](C(=O)C(C)[C@@H](O)[C@H](C)CCc1ccc(C)c(O)c1C(=O)O)C1OC(CC)(C2CC[C@](O)(CC)[C@H](C)O2)C[C@@H]1C (some centres undefined) | 0
CCCCC(=O)OC1(C(=O)CO)C(C)CC2C3CCC4=CC(=O)C=CC4(C)[C@@]3(F)[C@@H](O)CC21C (some centres undefined) | -0.98
O=c1c(O)cc2c(O)oc3c(=O)c(O)cc4c3c2c1CC=4O | -6.17
CC[C@@]1(O)C[C@H](OC2CC(N(C)C)C(OC3CC(O)C(OC4CCC(=O)C(C)O4)C(C)O3)C(C)O2)c2c(cc3c(c2O)C(=O)c2c(O)cccc2C3=O)[C@H]1C(=O)OC (some centres undefined) | 0
Cc1cc(Nc2ccccc2C(=O)O)ccc1Cl | -9.28
CC1CC2C3CCC4=CC(=O)C=CC4(C)[C@@]3(F)C(O)CC2(C)[C@@]1(O)C(=O)CO (some centres undefined) | 8.02
NCCCCC(N)C(=O)NC(Cc1c[nH]c2ccccc12)C(=O)NC(CCCCN)C(=O)O (stereo not drawn) (H-Lys-Trp-Lys-OH; configuration not given here) | 22.9
CC(=O)N[C@@H](Cc1c[nH]c2ccccc12)C(N)=O | 23.8
CCC(=O)O[C@@H](O[P@](=O)(CCCCc1ccccc1)CC(=O)N1C[C@H](C2CCCCC2)C[C@H]1C(=O)O)C(C)C | 2.83
C[C@@H]1OC(Oc2c(-c3ccc(O)c(O)c3)oc3cc(O)cc(O)c3c2=O)[C@H](O)[C@H](O)[C@H]1O (some centres undefined) | 16.2
C=C1C(=O)OC2C1CCC1(C)CCC=C(C)C21 (centres undefined) | 5.32
CC(NC(=O)C(NC(=O)OCc1ccccc1)C(C)C)C(=O)NC(CC(=O)O)C(=O)OC(F)F (centres undefined) | -1.19
